Values without a mark were called inactive.
Compound: C#CCNC(=O)CCSSCCC(=O)NCCc1ccc(C=O)c(C=O)c1
Assay: lysine labeling ratio R10:1 (500 µM / 50 µM probe), SILAC-ABPP in living cells; higher = lower intrinsic lysine reactivity toward the probe, active = 2 or less
Details: HeLa; probe concentrations 500 vs 50 µM
Method in brief: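 SILAC light and heavy living HeLa cells in PBS at room temperature were labelled with 50 µM or 500 µM of an alkyne-tagged, disulfide-linked lysine probe, with forward and reverse label swaps. Mixed lysates were clicked to biotin-azide, trypsin-digested, captured on neutravidin, DTT-released, alkylated and analysed by LC-MS/MS on a TIMS-TOF Pro. R is the filtered median high-probe/low-probe MS1 peptide ratio per lysine, then the median across forward and reverse replicates. Ratios are capped at 20.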

## APP (lysine site: K521) (UniProt P05067)
  lysine labeling ratio R10:1: 5.65

## VIM (lysine site: K188) (UniProt P08670)
UniProt P08670, sequence (P08670 whole entry): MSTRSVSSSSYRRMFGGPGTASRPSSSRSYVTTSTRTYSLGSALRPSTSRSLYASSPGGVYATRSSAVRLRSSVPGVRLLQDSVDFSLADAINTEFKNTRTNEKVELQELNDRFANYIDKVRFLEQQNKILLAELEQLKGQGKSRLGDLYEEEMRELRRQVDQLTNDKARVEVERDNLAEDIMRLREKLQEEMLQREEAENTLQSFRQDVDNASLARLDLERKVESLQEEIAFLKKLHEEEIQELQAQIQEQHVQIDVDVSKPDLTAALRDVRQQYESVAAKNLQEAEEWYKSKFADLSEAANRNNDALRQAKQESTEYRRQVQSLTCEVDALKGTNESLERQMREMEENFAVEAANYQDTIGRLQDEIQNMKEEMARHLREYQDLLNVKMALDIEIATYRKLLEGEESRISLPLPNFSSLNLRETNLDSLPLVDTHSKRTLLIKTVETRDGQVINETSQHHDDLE
  lysine labeling ratio R10:1: 11.1

## ACTBL2 (lysine site: K114) (UniProt Q562R1)
  lysine labeling ratio R10:1: 1.15 (active)

## ROBO1 (lysine site: K232) (UniProt Q9Y6N7)
  lysine labeling ratio R10:1: 5.29

## HSPA4 (lysine site: K686) (UniProt P34932)
  lysine labeling ratio R10:1: 8.32

## PDAP1 (lysine site: K181) (UniProt Q13442)
  lysine labeling ratio R10:1: 1.83 (active)

## UniProt Q86UP0 (lysine site: K324)
  lysine labeling ratio R10:1: 1.82 (active)

## UniProt Q96JJ7 (lysine site: K164)
  lysine labeling ratio R10:1: 1.61 (active)

## VIM (lysine site: K439) (UniProt P08670)
  lysine labeling ratio R10:1: 8.7

## STMN1 (lysine site: K128) (UniProt P16949)
  lysine labeling ratio R10:1: 2.8

## PTK7 (lysine site: K518) (UniProt Q13308)
  lysine labeling ratio R10:1: 1.76 (active)

## UniProt P21589 (lysine site: K536)
  lysine labeling ratio R10:1: 1.24 (active)

## IQGAP1 (lysine site: K1128) (UniProt P46940)
  lysine labeling ratio R10:1: 2.31

## PDIA4 (lysine site: K637) (UniProt P13667)
  lysine labeling ratio R10:1: 2.44

## FAT4 (lysine site: K2570) (UniProt Q6V0I7)
  lysine labeling ratio R10:1: 3.02

## CELSR2 (lysine site: K2300) (UniProt Q9HCU4)
  lysine labeling ratio R10:1: 1.18 (active)

## CCT8 (lysine site: K326) (UniProt P50990)
  lysine labeling ratio R10:1: 3.67

## ITGA2 (lysine site: K884) (UniProt P17301)
  lysine labeling ratio R10:1: 1.93 (active)

## NEGR1 (lysine site: K180) (UniProt Q7Z3B1)
  lysine labeling ratio R10:1: 1.72 (active)

## UniProt P05787 (lysine site: K352)
  lysine labeling ratio R10:1: 9.16

## LMO7 (lysine site: K1496) (UniProt Q8WWI1)
  lysine labeling ratio R10:1: 2.11

## ATRN (lysine site: K1133) (UniProt O75882)
  lysine labeling ratio R10:1: 1.81 (active)

## SEMA3C (lysine site: K391) (UniProt Q99985)
  lysine labeling ratio R10:1: 4.13

## IGF2R (lysine site: K303) (UniProt P11717)
  lysine labeling ratio R10:1: 2.37

## UniProt P46781 (lysine site: K52)
  lysine labeling ratio R10:1: 2.39

## SERPINH1 (lysine site: K94) (UniProt P50454)
  lysine labeling ratio R10:1: 3.29

## ITGA1 (lysine site: K291) (UniProt P56199)
  lysine labeling ratio R10:1: 7.48

## CCT2 (lysine site: K230) (UniProt P78371)
  lysine labeling ratio R10:1: 3.3

## F2 (lysine site: K384) (UniProt P00734)
  lysine labeling ratio R10:1: 4.42

## VASN (lysine site: K506) (UniProt Q6EMK4)
  lysine labeling ratio R10:1: 5.1

## KIRREL (lysine site: K113) (UniProt Q96J84)
  lysine labeling ratio R10:1: 2.15

## CDK5 (lysine site: K33) (UniProt Q00535)
  lysine labeling ratio R10:1: 6.8

## UniProt Q15223 (lysine site: K190)
  lysine labeling ratio R10:1: 1.25 (active)

## UniProt Q15149 (lysine site: K2274)
UniProt Q15149, sequence (Q15149 whole entry): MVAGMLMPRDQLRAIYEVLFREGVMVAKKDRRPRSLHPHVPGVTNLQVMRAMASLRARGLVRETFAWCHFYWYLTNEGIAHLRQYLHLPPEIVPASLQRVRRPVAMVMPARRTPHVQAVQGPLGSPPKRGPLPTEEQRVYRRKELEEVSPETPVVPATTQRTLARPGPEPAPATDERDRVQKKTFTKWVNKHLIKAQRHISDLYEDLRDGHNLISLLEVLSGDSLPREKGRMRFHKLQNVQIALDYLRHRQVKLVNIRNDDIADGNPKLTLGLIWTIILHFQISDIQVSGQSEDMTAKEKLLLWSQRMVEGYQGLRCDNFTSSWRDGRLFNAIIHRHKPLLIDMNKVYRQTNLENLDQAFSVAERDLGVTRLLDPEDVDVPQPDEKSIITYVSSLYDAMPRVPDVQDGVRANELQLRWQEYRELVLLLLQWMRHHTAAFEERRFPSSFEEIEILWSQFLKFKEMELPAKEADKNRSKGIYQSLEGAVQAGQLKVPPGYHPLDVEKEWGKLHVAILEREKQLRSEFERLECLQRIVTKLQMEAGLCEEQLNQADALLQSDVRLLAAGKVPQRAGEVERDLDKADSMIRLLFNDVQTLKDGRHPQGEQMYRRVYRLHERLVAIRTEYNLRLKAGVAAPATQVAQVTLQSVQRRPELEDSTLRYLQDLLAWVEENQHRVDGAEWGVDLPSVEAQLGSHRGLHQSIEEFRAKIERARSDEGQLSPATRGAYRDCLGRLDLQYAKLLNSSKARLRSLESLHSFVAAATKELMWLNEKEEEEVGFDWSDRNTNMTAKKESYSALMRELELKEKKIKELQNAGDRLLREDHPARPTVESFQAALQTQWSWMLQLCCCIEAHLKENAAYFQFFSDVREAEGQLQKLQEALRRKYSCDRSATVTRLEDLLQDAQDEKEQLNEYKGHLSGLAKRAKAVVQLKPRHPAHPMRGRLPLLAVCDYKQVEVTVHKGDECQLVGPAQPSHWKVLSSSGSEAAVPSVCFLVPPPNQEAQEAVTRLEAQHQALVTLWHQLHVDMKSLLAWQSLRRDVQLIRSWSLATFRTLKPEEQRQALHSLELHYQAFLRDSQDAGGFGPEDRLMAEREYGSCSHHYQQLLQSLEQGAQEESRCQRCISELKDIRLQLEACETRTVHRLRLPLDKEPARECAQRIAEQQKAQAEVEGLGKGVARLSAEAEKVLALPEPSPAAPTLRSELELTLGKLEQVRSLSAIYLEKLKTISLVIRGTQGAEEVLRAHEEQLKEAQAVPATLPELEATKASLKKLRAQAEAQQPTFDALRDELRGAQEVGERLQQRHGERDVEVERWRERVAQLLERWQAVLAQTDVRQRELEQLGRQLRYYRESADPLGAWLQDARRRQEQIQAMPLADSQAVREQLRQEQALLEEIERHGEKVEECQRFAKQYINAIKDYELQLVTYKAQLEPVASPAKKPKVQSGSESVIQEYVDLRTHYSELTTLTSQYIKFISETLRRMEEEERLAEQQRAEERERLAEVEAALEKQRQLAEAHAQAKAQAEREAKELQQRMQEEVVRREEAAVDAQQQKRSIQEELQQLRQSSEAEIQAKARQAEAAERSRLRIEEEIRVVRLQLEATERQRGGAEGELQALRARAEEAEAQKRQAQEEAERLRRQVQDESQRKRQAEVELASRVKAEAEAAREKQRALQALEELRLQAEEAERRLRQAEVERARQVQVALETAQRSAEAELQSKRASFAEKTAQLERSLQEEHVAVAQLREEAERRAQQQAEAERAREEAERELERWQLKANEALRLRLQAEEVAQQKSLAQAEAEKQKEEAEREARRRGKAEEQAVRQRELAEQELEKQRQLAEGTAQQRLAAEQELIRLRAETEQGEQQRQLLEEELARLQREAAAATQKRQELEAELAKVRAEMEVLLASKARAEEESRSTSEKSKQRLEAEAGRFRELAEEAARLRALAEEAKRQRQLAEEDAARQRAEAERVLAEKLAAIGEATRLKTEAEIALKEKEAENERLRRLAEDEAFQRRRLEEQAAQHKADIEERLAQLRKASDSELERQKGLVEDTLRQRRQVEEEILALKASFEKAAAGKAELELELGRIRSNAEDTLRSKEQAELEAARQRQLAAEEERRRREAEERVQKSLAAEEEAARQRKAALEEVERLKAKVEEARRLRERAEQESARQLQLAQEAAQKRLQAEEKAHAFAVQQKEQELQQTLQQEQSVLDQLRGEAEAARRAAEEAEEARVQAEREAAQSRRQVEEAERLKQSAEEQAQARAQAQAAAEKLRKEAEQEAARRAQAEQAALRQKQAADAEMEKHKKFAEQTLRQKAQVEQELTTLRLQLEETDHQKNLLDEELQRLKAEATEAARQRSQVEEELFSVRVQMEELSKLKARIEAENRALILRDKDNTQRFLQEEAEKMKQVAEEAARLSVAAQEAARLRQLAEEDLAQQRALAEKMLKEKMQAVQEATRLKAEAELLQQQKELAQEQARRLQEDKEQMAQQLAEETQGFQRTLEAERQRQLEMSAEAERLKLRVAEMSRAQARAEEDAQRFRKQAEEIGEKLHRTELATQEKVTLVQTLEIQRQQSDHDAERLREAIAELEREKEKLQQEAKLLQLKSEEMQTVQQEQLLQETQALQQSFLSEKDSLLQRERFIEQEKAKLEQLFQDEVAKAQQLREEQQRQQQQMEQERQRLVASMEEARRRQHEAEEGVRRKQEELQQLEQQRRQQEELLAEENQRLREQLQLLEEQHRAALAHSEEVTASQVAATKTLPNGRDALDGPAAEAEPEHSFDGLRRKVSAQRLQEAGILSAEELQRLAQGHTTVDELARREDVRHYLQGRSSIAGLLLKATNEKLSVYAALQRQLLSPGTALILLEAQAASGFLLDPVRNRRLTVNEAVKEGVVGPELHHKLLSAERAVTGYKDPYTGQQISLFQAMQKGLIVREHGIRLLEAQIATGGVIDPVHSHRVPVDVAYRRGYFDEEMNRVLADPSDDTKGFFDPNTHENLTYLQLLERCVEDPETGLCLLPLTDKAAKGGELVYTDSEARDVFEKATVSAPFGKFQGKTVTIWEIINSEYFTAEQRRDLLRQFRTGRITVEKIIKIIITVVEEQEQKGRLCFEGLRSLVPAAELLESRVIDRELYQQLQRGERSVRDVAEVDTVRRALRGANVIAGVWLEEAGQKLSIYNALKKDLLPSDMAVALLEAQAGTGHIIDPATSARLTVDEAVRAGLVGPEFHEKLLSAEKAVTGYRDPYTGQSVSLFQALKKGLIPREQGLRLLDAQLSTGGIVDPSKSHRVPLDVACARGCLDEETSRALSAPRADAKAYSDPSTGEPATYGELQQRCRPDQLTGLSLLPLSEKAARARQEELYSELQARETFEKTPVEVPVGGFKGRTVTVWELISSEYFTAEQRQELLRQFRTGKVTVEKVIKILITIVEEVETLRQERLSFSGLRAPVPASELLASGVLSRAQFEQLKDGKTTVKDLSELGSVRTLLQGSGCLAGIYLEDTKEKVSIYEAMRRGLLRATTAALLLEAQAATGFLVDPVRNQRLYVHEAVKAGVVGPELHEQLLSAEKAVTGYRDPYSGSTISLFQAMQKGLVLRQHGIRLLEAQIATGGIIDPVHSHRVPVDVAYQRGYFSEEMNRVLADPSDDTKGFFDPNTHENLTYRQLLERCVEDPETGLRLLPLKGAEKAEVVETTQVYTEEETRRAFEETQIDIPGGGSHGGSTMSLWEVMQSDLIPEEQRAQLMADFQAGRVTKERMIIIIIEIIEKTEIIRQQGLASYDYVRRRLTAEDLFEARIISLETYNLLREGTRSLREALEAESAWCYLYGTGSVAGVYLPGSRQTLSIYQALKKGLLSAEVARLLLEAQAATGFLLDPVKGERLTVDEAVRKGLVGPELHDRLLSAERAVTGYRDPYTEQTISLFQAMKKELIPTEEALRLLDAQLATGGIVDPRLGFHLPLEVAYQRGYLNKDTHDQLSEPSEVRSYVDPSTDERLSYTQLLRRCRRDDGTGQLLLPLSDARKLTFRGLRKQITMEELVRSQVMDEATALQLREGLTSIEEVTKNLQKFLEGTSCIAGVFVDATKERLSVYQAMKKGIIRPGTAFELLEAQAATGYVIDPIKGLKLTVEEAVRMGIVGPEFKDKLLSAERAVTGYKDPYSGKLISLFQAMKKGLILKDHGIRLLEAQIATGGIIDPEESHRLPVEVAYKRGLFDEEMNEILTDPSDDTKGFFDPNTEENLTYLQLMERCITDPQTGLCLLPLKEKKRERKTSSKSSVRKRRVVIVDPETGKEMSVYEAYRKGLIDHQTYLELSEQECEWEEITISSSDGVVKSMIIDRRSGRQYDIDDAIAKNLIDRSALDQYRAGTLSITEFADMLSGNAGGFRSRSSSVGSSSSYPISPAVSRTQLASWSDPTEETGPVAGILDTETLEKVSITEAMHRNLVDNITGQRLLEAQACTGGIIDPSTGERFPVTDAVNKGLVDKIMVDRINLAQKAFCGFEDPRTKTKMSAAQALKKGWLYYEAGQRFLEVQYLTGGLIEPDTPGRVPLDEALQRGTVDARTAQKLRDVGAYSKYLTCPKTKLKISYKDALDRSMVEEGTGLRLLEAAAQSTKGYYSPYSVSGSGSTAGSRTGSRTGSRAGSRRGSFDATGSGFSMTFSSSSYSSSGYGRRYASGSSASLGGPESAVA
  lysine labeling ratio R10:1: 2.24

## SLC39A6 (lysine site: K156) (UniProt Q13433)
  lysine labeling ratio R10:1: 3.23

## UniProt P61978 (lysine site: K179)
  lysine labeling ratio R10:1: 3.68

## HSPA9 (lysine site: K345) (UniProt P38646)
  lysine labeling ratio R10:1: 1.17 (active)

## UniProt P26639 (lysine site: K213)
  lysine labeling ratio R10:1: 0.782 (active)

## ITGB1 (lysine site: K238) (UniProt P05556)
  lysine labeling ratio R10:1: 1.34 (active)

## UniProt Q9BTX1 (lysine site: K628)
  lysine labeling ratio R10:1: 5.32

## NPTN (lysine site: K260) (UniProt Q9Y639)
  lysine labeling ratio R10:1: 1 (active)

## LRP1 (lysine site: K2653) (UniProt Q07954)
  lysine labeling ratio R10:1: 1.54 (active)

## PSMB1 (lysine site: K204) (UniProt P20618)
  lysine labeling ratio R10:1: 2.46

## Q95604 (lysine site: K210) (UniProt P10321)
  lysine labeling ratio R10:1: 6.33

## GSN (lysine site: K193) (UniProt P06396)
  lysine labeling ratio R10:1: 2.07

## FAT4 (lysine site: K2512) (UniProt Q6V0I7)
  lysine labeling ratio R10:1: 2.31

## LAMB1 (lysine site: K1746) (UniProt P07942)
  lysine labeling ratio R10:1: 3.26

## IGF2R (lysine site: K1230) (UniProt P11717)
  lysine labeling ratio R10:1: 1.74 (active)

## CD109 (lysine site: K567) (UniProt Q6YHK3)
  lysine labeling ratio R10:1: 3.37

## SMOC1 (lysine site: K308) (UniProt Q9H4F8)
  lysine labeling ratio R10:1: 4.95

## GPI (lysine site: K447) (UniProt P06744)
  lysine labeling ratio R10:1: 2.73

## S100A10 (lysine site: K57) (UniProt P60903)
  lysine labeling ratio R10:1: 2.66

## SPTAN1 (lysine site: K2187) (UniProt Q13813)
  lysine labeling ratio R10:1: 5.14

## UniProt P62280 (lysine site: K32)
  lysine labeling ratio R10:1: 4.32

## UniProt Q15149 (lysine site: K1175)
  lysine labeling ratio R10:1: 1.67 (active)

## SLC1A4 (lysine site: K239) (UniProt P43007)
  lysine labeling ratio R10:1: 1.94 (active)

## AKR1B1 (lysine site: K263) (UniProt P15121)
  lysine labeling ratio R10:1: 8.32

## UniProt Q6NZI2 (lysine site: K122)
  lysine labeling ratio R10:1: 5.32

## IARS (lysine site: K903) (UniProt P41252)
  lysine labeling ratio R10:1: 1.66 (active)

## UniProt P62851 (lysine site: K66)
  lysine labeling ratio R10:1: 2.69

## UniProt Q9HAB3 (lysine site: K437)
  lysine labeling ratio R10:1: 2.11

## NUCB2 (lysine site: K171) (UniProt P80303)
  lysine labeling ratio R10:1: 2.34

## FKBP4 (lysine site: K390) (UniProt Q02790)
  lysine labeling ratio R10:1: 3.84

## DSTN (lysine site: K19) (UniProt P60981)
  lysine labeling ratio R10:1: 1.87 (active)

## UniProt Q15149 (lysine site: K4584)
  lysine labeling ratio R10:1: 0.906 (active)

## PRDX2 (lysine site: K119) (UniProt P32119)
  lysine labeling ratio R10:1: 2 (active)

## CDCP1 (lysine site: K369) (UniProt Q9H5V8)
  lysine labeling ratio R10:1: 2.97

## CELSR2 (lysine site: K2176) (UniProt Q9HCU4)
  lysine labeling ratio R10:1: 4.05

## FN1 (lysine site: K1623) (UniProt P02751)
  lysine labeling ratio R10:1: 1.34 (active)

## ITGB1 (lysine site: K134) (UniProt P05556)
  lysine labeling ratio R10:1: 1.83 (active)

## SPTAN1 (lysine site: K296) (UniProt Q13813)
  lysine labeling ratio R10:1: 2.12

## UniProt Q8WXI7 (lysine site: K12605)
  lysine labeling ratio R10:1: 3.8

## RAB8A (lysine site: K197) (UniProt P61006)
  lysine labeling ratio R10:1: 2.44

— the supplement of paper PMC11001985
